Activity calls are given as the source filed them. No rule for the calls is given here.

The assay deals with Aerobactin synthetase IucA (Klebsiella pneumoniae, hypervirulent). Briefly: IucA enzyme inhibition, biochemical, LOPAC library, absorbance readout (AID 1346212).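 Also: 100% = no compound wells and 0% = no enzyme wells.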 The settings on record: IucA enzyme assay, absorbance (OD) readout; stronger effect = lower value;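 tested at 8 µM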.
By remaining activity is commonly meant the signal under treatment as a percentage of the control signal. With `C[C@@](Cc1ccc(O)c(O)c1)(NN)C(=O)O`, the remaining activity was 81.8% (inactive).

Turning to `O=C(O)CCC(=O)N1CCCC1C(=O)O` (stereo unspecified), the remaining activity was 98.4% (inactive).

In the case of `N=C(N)c1ccc(N)cc1`, the remaining activity was 112% (inactive).

`COc1cc2ncc(-c3ccccc3)nc2cc1OC`: the remaining activity is 120% (inactive).

Turning to `CCOC(=O)Nc1ccc(NCc2ccc(F)cc2)nc1N`, the remaining activity was 97.8% (inactive).

For the compound `CCCCCCCCCCCCCCSCC(=O)O`, the remaining activity is 105% (inactive).

For `c1ccc(CN2CCC3(CCCc4ccccc43)CC2)cc1`, the remaining activity is 103% (inactive).

Consider `N#Cc1c(-c2ccccc2)no[n+]1[O-]`, for which the remaining activity was 125% (inactive).

Turning to `CCOC(=O)C12CC1/C(=N\O)c1ccccc1O2` (stereo unspecified), the remaining activity is 108% (inactive).

`CC1(C)CCC(NC(=O)[C@@H](N)CCC(=O)O)CC1`: the remaining activity is 116% (inactive).

Consider `NC(=O)c1cc[n+](CC2=C(C(=O)O)N3C(=O)[C@@H](NC(=O)[C@@H](c4ccccc4)S(=O)(=O)[O-])[C@H]3SC2)cc1`, for which the remaining activity is 107% (inactive).

As to `Nc1nc2ccc(OC(F)(F)F)cc2s1`, the remaining activity is 98.9% (inactive).

With `N#C/C(=C\c1ccc(O)c(O)c1)C(=O)Nc1ccccc1`, the remaining activity is 103% (inactive).

Consider `NCCCC(N)(C(=O)O)C(F)F` (stereo unspecified), for which the remaining activity is 121% (inactive).

Regarding `CC(=O)O[C@H]1C(=O)[C@@]2(C)[C@H]([C@H](OC(=O)c3ccccc3)[C@]3(O)C[C@H](OC(=O)[C@H](O)[C@@H](NC(=O)c4ccccc4)c4ccccc4)C(C)=C1C3(C)C)[C@]1(OC(C)=O)CO[C@@H]1C[C@@H]2O`, the remaining activity was 94.8% (inactive).

For the compound `O=C(Nc1ccccc1)c1cc([N+](=O)[O-])ccc1Cl`, the remaining activity was 115% (inactive).

The values are drawn from PubChem BioAssay.
